JMJD2A Tudor: blocks the human JMJD2A Tudor domain; O75164; AlphaScreen JMJD2A-Tudor / H3K4me3 peptide binding; Potency, µM (highest dose often 114 µM), inactives show top-dose activity change, negative = inhibition, usual class: inhibitors; 390,000 compounds, 4.4% hits; AID 504339; further: on the % scale 0 is the no-effect control and ±100 the full control effect; nearly all actives have a fitted effect of over 50% in size
L3MBTL1 inh: inhibitors of human L3MBTL1 | Q9Y468 | AlphaScreen L3MBTL1–H3K9me1 peptide binding | Potency, µM (highest dose often 57.1 µM), for inactives: at the top dose activity, negative = inhibition, actives largely listed as inhibitors | 230,000 compounds, 0.66% hits; further: on the % scale 0 is the no-effect control and ±100 the full control effect; nearly all actives have a fitted effect of over 60% in size
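Read-out is AlphaScreen signal from streptavidin donor and nickel chelate acceptor beads (10 ug/mL final each) bridging L3MBTL1 (50 nM) and biotinylated K9-monomethylated H3(1-15) peptide (75 nM), after 30 min compound exposure at room temperature.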
G9a inh: G9a (human) methyltransferase inhibition; Q96KQ7; G9a H3K9 monomethylation, AlphaScreen, 2 h; Potency, µM (series often up to 102 µM), inactives show top-dose activity, negative = inhibition, hits mostly inhibitors; 350,000 compounds, 8.8% hits; AID 504332; further: on the % scale 0 is the no-effect control and ±100 the full control effect; nearly all actives have a fitted effect of over 75% in size
Target sequence (Q96KQ7 913-1193 limits assumed): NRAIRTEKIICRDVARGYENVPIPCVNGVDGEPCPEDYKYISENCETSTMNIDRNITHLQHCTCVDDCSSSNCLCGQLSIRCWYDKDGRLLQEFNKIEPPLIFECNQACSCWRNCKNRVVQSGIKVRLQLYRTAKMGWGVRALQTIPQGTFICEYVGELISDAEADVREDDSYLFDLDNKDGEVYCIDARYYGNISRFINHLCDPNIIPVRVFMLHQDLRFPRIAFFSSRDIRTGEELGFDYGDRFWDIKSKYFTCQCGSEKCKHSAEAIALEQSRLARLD
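G9a (20 nM) preincubated 15 min RT with compounds, then 500 nM biotinylated H3K9 peptide and 20 uM SAM added; 2 h RT reaction. Monomethyl-H3K9 product detected by AlphaScreen with anti-H3K9me1 antibody, streptavidin donor and anti-rabbit IgG acceptor beads.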
HP1b chromo inh: blocks HP1-beta chromodomain binding to methylated histone tails | AlphaScreen HP1-beta / biotin-H3K9me3 peptide binding | AID 540317 | Potency, µM (series often up to 114 µM), without a hit: top-dose activity change, negative = inhibition, actives largely listed as inhibitors | 390,000 compounds, 0.56% hits | P83916; further: nearly all actives have a fitted effect of over 70% in size
Target sequence (P83916 whole entry, looked up): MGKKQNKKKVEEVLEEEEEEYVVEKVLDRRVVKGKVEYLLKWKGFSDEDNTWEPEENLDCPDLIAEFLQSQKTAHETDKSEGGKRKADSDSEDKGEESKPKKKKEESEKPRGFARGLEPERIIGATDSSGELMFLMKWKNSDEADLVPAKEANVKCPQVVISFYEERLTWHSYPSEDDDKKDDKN
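Compound inhibition of the preformed complex between 50 nM HP1-beta and 50 nM biotinylated H3K9me3 peptide was read by AlphaScreen. Buffer was PBS pH 7.4 with 0.01% Tween-20. Incubations ran 30 min at room temperature, with 10 ug/mL donor/acceptor beads.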
Sfp inh: Sfp phosphopantetheinyl transferase inhibition. Q9F4F7. Biochemical Sfp PPTase activity, qHTS. Potency, µM, for the others: largest response in the series, negative = inhibition, most hits filed as inhibitors. 310,000 compounds, 3.5% hits. AID 1490;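 further: the enzyme is Sfp with the accession as filed and its product quenches rhodamine fluorescence; 0% = enzyme reaction without inhibitor and -100% = no enzyme wells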
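Fluorescence-quenching assay with 15 nM Sfp, 5 uM rhodamine-CoA and 12.5 uM BHQ-2-labelled ybbR peptide in pH 7.6 Hepes/MgCl2 buffer. Enzyme was pre-incubated with compound for 15 min at room temperature. Rate was taken from the 30-min fluorescence change (525/598 nm).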
BAZ2B block: blocks human BAZ2B; Q9UIF8; AlphaScreen BAZ2B-H3K14Ac peptide displacement; Potency, µM (doses to about 114 µM), for the others: top-dose activity change, negative = inhibition, usual class: inhibitors; 360,000 compounds, 4.4% hits; AID 504333; further: on the % scale 0 is the no-effect control and ±100 the full control effect; nearly all actives have a fitted effect of over 60% in size
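BAZ2B 50 nM plus b-H3(5-23)K14Ac 50 nM, PBS pH 7.4/0.01% Tween-20, 30 min RT; compound added (max 110 uM), 30 min RT; streptavidin donor/Ni-chelate acceptor beads 10 ug/mL final, 20 min dark; AlphaScreen read.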
Numbers without * were called inactive; ? = inconclusive; nt = no result given; [ ] = another dose, or the depositor's remark. In the library only some 12% were active in any assay of this set; here they are far more common. The call rests on the fitted dose curve; in most records, active means well fitted curve in the direction sought with a large enough effect; inconclusive means small, poorly fitted or top-dose-only effect, or another doubt; inactive means no such curve, though single readings can be large; an effect the other way counts as inactive or inconclusive. Potency means the concentration at half of the fitted maximal effect.

SMILES | JMJD2A Tudor | L3MBTL1 inh | G9a inh | HP1b chromo inh | Sfp inh | BAZ2B block
O=[N+]([O-])c1cccc(N/N=C/c2cccc(O)c2O)c1 | -30% | ? | 22µM* | -16% | -22% | ?
COc1cccc(C2c3cc4c(cc3OC(NNC(N)=O)C2C)OCO4)c1O (stereo not drawn) | ? | nt | nt | -13% | nt | nt
O=C(NC(=S)NCc1cccnc1)c1ccccc1F | -4% | nt | ? | 50% | 4% | -13%
CCCOc1ccc(C2c3c(-c4ccccc4O)n[nH]c3C(=O)N2CCCOCC)cc1OCC (stereo not drawn) | ? | nt | -20%[59 µM] | 6% | nt | -3%
CC1CN(C(=O)/C(=C/c2ccco2)NC(=O)c2ccccc2)CC(C)O1 (stereo not drawn) | -11% | nt | 35µM* | 0% | 16% | -3%
CC1=C(C(=O)OCC2CCCCC2)C(c2ccc(Cl)cc2Cl)CC(=O)N1 (stereo not drawn) | -17% | nt | 11%[59 µM] | 7% | nt | 2%
Cc1ccccc1NC(=O)Cn1c(=O)n(CCC(=O)N2CCc3ccccc3C2)c(=O)c2ccccc21 | -16% | nt | 10%[59 µM] | -6% | nt | -26%
Cc1cc(C)cc(NC(=O)CSc2nc(-c3ccccc3)c3cc(F)ccc3n2)c1 | -18% | nt | -3%[59 µM] | 24% | nt | -1%
O=C(c1ccccc1)c1ccc(O)c(O)c1O | 25µM* | nt | nt | ? | nt | nt
COc1cc(-c2noc(-c3ccc(N4CCN(C)CC4)c([N+](=O)[O-])c3)n2)cc(OC)c1OC | -10% | nt | ? | 74% | nt | -31%
CC#CCN1c2ccccc2[C@]23C[C@@H](C(=O)OC)N(S(=O)(=O)c4ccc(C)cc4)C2=NC(C(=O)OC)=C(C(=O)OC)[C@H]13 | nt | nt | nt | nt | 6% | nt
CCN(C(=S)Nc1cc(S(=O)(=O)N2CCOCC2)ccc1Cl)c1cccc2ccccc12 | -25% | 0% | 1.8µM* | -24% | 4µM* | ?
COc1cc(OC)cc(C(=O)NNc2nc3cc4c(cc3s2)OCO4)c1 | ? | -10% | ? | 17% | 79µM* | ?
CC(C)c1ccccc1NC(=O)CNCCc1ccc(C(F)(F)F)cc1 | 14µM* | nt | -9%[12.7 µM] | ? | 79µM* | 45µM*
Cc1c(Cl)cccc1NC(=O)CCC(=O)N/N=C/c1ccc[nH]1 | -29% | -8% | 18µM* | 2% | 45µM* | 5%
COc1ccc2cnoc(=O)c2c1OC | nt | nt | nt | nt | 11% | nt
CCOC(=O)c1ccc(NC(=O)c2c(NCc3cc(OC)c(OC)cc3OC)sc3c2CCCC3)cc1 | 25µM* | nt | 7.1µM* | ? | nt | 25µM*
N#Cc1c(-c2ccco2)nc(SCC(=O)Nc2cccc(Cl)c2)[nH]c1=O | ? | -14% | 35µM* | 14% | 50µM* | -12%
Cc1cc(C(=O)Nc2ccc(Br)cc2)cs1 | 12% | nt | 79µM* | 51% | 12% | 56µM*
COC(=O)c1sc(NC(=S)NC(=O)c2cc(OC)c(OC)c(OC)c2)nc1C | -7% | 4% | 71µM* | 9% | -17% | -8%
Cc1ccc(N(CC(=O)N2CCN(c3cc(C)ccc3C)CC2)S(=O)(=O)c2c(C)nn(C)c2C)cc1 | ? | nt | ? | 6% | nt | nt
Cc1ccc(-c2noc(-c3nnn(CC(=O)Nc4cc(C)cc(C)c4)c3N)n2)cc1 | -2% | nt | -30%[59 µM] | 27% | nt | -8%
COc1ccc(C2C(C(=O)/C=C/c3ccco3)=C(O)C(=O)N2CCN2CCOCC2)cc1 (stereo not drawn) | -34% | -17% | ? | 17% | -30% | 79µM*
COCCn1c(SCC(=O)OCc2ccccc2)nc2c1c(=O)[nH]c(=O)n2C | -8% | -5% | 32µM* | 1% | 19% | -3%
O=C(Cn1ncc2c3ccccc3n(Cc3cccc(Cl)c3)c2c1=O)NCCCN1CCCCC1 | -27% | nt | -14%[59 µM] | 31% | nt | -19%
SMILES | JMJD2A Tudor | L3MBTL1 inh | G9a inh | HP1b chromo inh | Sfp inh | BAZ2B block
CCOC(=O)C1=C(C)N(c2ccccc2)C(=O)/C1=C\c1ccco1 | ? | ? | 40µM* | -44% | 56µM* | -7%
COc1ccc(NC(=O)CSc2nc(-c3ccccc3)cc(-c3cc(OC)c(OC)c(OC)c3)c2C#N)c(OC)c1 | -26% | nt | ? | 12% | nt | -9%
COC(=O)c1ccc(/C=N/N2CCN(Cc3ccc(C)cc3C)CC2)cc1 | ? | -11% | ? | -29% | -22% | 40µM*
O=C(Nc1cc(F)ccc1F)c1ccc2c(c1)nnn2C1CCCC1 | -7% | nt | -3%[59 µM] | 20% | nt | 1%
COCCSc1ccccc1C(=O)Nc1nncs1 | -4% | 1% | 25µM* | 43% | -5% | -19%
Oc1ccc(C(c2nnnn2C2CCCC2)N2CCc3ccccc3C2)cc1 (stereo not drawn) | 7%[11.4 µM] | 0% | 4.5µM* | -10% | 50µM* | 56µM*
CCn1cc(C(=O)NCc2ccccn2)c(=O)c2cc(F)c(N3CCN(C)CC3)cc21 | -10% | nt | 0.45µM* | 23% | 20% | -1%
CC(C)c1ccc(NC(=O)CNCC(c2ccccc2)N(C)C)cc1 (stereo not drawn) | 45µM* | ? | 35µM* | -14% | ? | ?
CCC(C)NS(=O)(=O)c1ccc(S(=O)(=O)N2CC=C(c3ccc(F)cc3)CC2)cc1 (stereo not drawn) | ? | -9% | 10µM* | ? | 15% | -26%
COc1ccc(S(=O)(=O)Nc2c(C(=O)O)[nH]c3ccccc23)cc1 | -27% | nt | 45µM* | 72% | 21% | -18%
Cn1c(O)c(C=Nc2ccc(N3CCOCC3)cc2)c(=O)n(C)c1=S | -4% | nt | 2%[59 µM] | 9% | -5% | 1%
O=c1[nH]c(=O)c2nc3c4ccccc4c4ccccc4c3nc2[nH]1 | -32%[11.4 µM] | 9% | 40µM* | -7% | ? | 56µM*
CCOc1cccc(C2c3[nH]c4ccccc4c3CCN2C(=O)Cc2cccc(OCC)c2OCC)c1 (stereo not drawn) | -28% | nt | -3%[59 µM] | 18% | nt | -27%
CCN(C(=O)CSc1nnc(-c2ccco2)n1Cc1ccccc1)C1CCS(=O)(=O)C1 (stereo not drawn) | -7% | 0% | ? | 53% | nt | -36%
COc1cccc(Oc2cc(NN3CCCCC3)c([N+](=O)[O-])cc2[N+](=O)[O-])c1OC | ? | ? | 40µM* | -27% | 2% | 8.9µM*

Source: PubChem BioAssay (National Center for Advancing Translational Sciences (NCATS))
